# Measurements published in the supplement of paper PMC6763611.
# System: Plasmodium falciparum NF54
# Test: growth inhibition relative to untreated control; higher = more inhibition
# Details: 5 µM; MM + chorismate end-products (CM screening medium); 72 h
# Summary of the method: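 Ring-stage P. falciparum NF54 parasites at 1% hematocrit and 1% parasitemia were dispensed at 100 μL/well into dark 96-well half-area plates and given a single dose of test compound at 5 μM or 1 μM for 72 h at 37 °C. Incubation took place in minimal RPMI, either alone or supplemented with the chorismate end-products folate (2.2 μM), pABA (7.3 μM), pHBA (7.3 μM), tyrosine (111 μM), phenylalanine (90 μM) and tryptophan. Growth inhibition was determined with SYBR Green relative to untreated wells, using uninfected erythrocytes for background.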
row,SMILES,growth inhibition [%]
1,COc1cc(C(F)(F)F)nc2ccc(C)c(N)c12,< 0
2,CCOc1ccccc1NC(C)C(=O)Nc1cc(C(F)(F)F)ccc1N1CCOCC1 (configuration not stated),91.6
3,CCc1ccc([C@@H]2C[C@H](C(F)(F)F)n3ncc(C(=O)NCc4ccc(OC)cc4)c3N2)cc1,24.8
4,O=C(Nc1cnc2ccccc2c1)c1cccc(-n2cnnn2)c1,86.9
5,COc1ccc(-c2cnc3ccc(NCc4ccc(S(N)(=O)=O)cc4)nn23)cn1,95.9
6,CCc1ccc(S(=O)(=O)Nc2cc(CN3CCN(CCC(C)C)CC3)ccc2C)cc1,64.6
7,Cc1nc(-c2cccc(NCc3ccccc3)c2)[nH]c1C,93.4
8,O=C(C1CCN(c2cc(-n3cccc3)ncn2)CC1)N1CCc2ccccc2C1,4.91
9,COc1ccc(Cn2cnc3c(-c4ccco4)nc(Cl)nc32)cc1,48.9
10,O=C(CN1CCOCC1)Nc1ccc2ncnc(Nc3ccc(OCc4cccc(F)c4)c(Cl)c3)c2c1,94.7
11,CC(C)/N=c1\cc2n(-c3ccc(Cl)cc3)c3ccccc3nc-2cc1Nc1ccc(Cl)cc1,90
12,NC(=O)c1cc(-c2ccsc2)ccc1OCCOc1ccccc1,4.73
13,Cc1nnc(NCc2cccc(Cl)c2)c2ccccc12,4.67
14,CCc1nc2ccccc2n1CC(O)COc1cc(C)ccc1Cl (configuration not stated),98.5
15,O=C(N[C@H](Cc1ccccc1)C(=O)Nc1ccccc1N1CCOCC1)c1cccs1,47.7
16,CC(C)(C)OC(=O)N1CCC(Cn2nc(-c3cnc4ccccc4c3)c3c(N)ncnc32)CC1,64.1
17,CC(Oc1cccc(Cl)c1)C(=O)Nc1ccc2oc(-c3ccncc3)nc2c1 (configuration not stated),< 0
